Molecules are shown by their SMILES. Out of some 190,000 compounds screened, about 120 (0.063%) were called active. No stated cut-off is given here; in the data, active means inhibition above about 40%; inconclusive means no clear call, values can overlap the other calls; inactive means below that. Shown is part of a subset that was picked to be rich in actives.

For this test, the target named is Apoptosis regulator Bcl-2 (Homo sapiens) (UniProt P10415). The test can be described thus: Bcl-2 and Bim peptide interaction disruptors – biochemical, multiplexed, human Bcl-2 family, primary screen (AID 950).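 Further: 0% = no compound wells with probe peptide and 100% = reference peptide inhibitor.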 The following applies: Bead-based flow cytometry, Bim peptide-Bcl-2 binding; at 10 µM; hits give high values.
Chain of Apoptosis regulator Bcl-2 (Homo sapiens) (P10415 whole entry, looked up): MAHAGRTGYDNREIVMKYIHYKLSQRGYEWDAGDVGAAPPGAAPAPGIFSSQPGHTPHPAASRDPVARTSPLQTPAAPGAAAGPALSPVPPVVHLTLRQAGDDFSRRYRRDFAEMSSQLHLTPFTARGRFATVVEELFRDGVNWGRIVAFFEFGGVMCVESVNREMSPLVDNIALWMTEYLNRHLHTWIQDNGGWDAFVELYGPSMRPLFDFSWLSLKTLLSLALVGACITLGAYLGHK
For `O=C(C1CCCO1)N(c1ccc(F)cc1)C1C=CS(=O)(=O)C1` (centres undefined), the inhibition is -2% (inactive).

Turning to `O=C(CC(=O)N/N=C\c1cccc(Cl)c1Cl)NCc1ccccc1`, the inhibition is -2% (inactive). With `CCOC(=O)C1CCN(C(=O)C2(NC(=O)Nc3cccc(F)c3)CCCCC2)CC1`, the inhibition is -2% (inactive).

As to `Cc1cc(NC(=O)CSCc2ccccc2C)no1`, the inhibition is -1% (inactive).

For `CC(O)c1nc2ccccc2n1Cc1ccc([N+](=O)[O-])cc1` (centres undefined), the inhibition was -5% (inactive). As to `CC1(C)C(c2cccs2)=[N+]([O-])C2(CCCCC2=O)N1O` (centres undefined), the inhibition is -5% (inactive). Then `C=CCOc1ccc(/C=N/NC(=O)C(C)Sc2ccccn2)cc1OCC` (centres undefined), with -6% (inactive); and `O=C(O)CCCCCNc1ncnc2ccc(Br)cc12`, with 3% (inactive); and `CCC1CCCCN1S(=O)(=O)Cc1ccccc1Cl` (centres undefined), with 1% (inactive).

As to `CCOc1ccc(NC(=O)c2ccc(CSc3nnnn3C)cc2)cc1`, the inhibition is -9% (inactive). As for `CCN(CC)c1ccc2c(Nc3ccccc3)c(C=O)c(=O)oc2c1`, the inhibition was -4% (inactive).

As for `CC(=O)c1c(C)[nH]c(C(=O)OCC(=O)NCCC(C)C)c1C`, the inhibition was -3% (inactive). For `Cc1ccc(NC(=O)Nc2cccc(C(F)(F)F)c2)nc1` the value was 0% (inactive); for `COc1ccc(C(=O)C2CCCN(Cc3cccn3-c3ccccn3)C2)c(C)c1` (centres undefined), 0% (inactive); for `Cn1cc(Cl)c(C(=O)NNC(=S)Nc2cccc(Cl)c2)n1`, 0% (inactive).

With `O=C(CCC(=O)N1CCCC1)Nc1ccc([N+](=O)[O-])cc1`, the inhibition is -2% (inactive). For `O=C(NN1C(=O)C2C3C=CC(C3)C2C1=O)c1ccco1` (centres undefined) the value was -4% (inactive); for `COCCCNC(NC(=O)c1ccc(OC)cc1)C(Cl)(Cl)Cl` (centres undefined), 0% (inactive); for `CC(C)c1ccc(C2C(C#N)=C(N)Oc3c2oc(CO)cc3=O)cc1` (centres undefined), -2% (inactive). Consider `Cc1sc2c(c1C)c(=O)n(-c1ccccc1)c(=O)n2CC(=O)NCC1CCCO1` (centres undefined), for which the inhibition was 1% (inactive). For `CCOc1cc(/C=C2/C(=N)N3OC(C)=CC3=NC2=O)ccc1OC` the value was 2% (inactive). Consider `CCOC(=O)CCNC(=O)N1CCCC(C(=O)c2ccccc2SC)C1` (centres undefined), for which the inhibition was 2% (inactive).

Regarding `COc1cc(NC(=O)c2ccccc2NS(=O)(=O)c2ccc(Cl)s2)cc(OC)c1`, the inhibition is 12% (inactive). For `COC(=O)C1=C(C)N(C)C(=S)NC1c1cc(OC)ccc1OC` (centres undefined) the value was -5% (inactive); for `O=C(/C=C/c1ccccc1Cl)Nc1ccc(S(=O)(=O)Nc2ncccn2)cc1`, -1% (inactive). For `CC(Sc1nnnn1C1CCCCC1)C(=O)O` (centres undefined) the value was -2% (inactive).

As for `COc1ccc(/C=C/C(=O)OCC(=O)NCc2cccs2)cc1OC`, the inhibition is 0% (inactive). For the molecule `S=C(NCc1ccco1)Nc1ccc2c(c1)OCCO2`, the inhibition was -1% (inactive). For the molecule `CCC(NC(=O)c1ccccc1NC(=O)c1ccccc1)C(=O)NNC(=O)CSc1nc2ccccc2o1` (centres undefined), the inhibition was -6% (inactive). For `CNC(=O)c1[nH]cnc1C(=O)N[C@@H](CC(C)C)C(=O)OCc1ccccc1` the value was -3% (inactive).

In the case of `COC(=O)Cc1ccc(OCC(=O)Nc2ccc(OC(F)(F)F)cc2)cc1`, the inhibition is -5% (inactive).

For `COc1cccc(NC(=O)NCc2ccc(F)cc2)c1`, the inhibition is 0% (inactive). Regarding `COc1c(C)cc(C(=O)C2CCCN(S(=O)(=O)c3c(C)noc3C)C2)cc1C` (centres undefined), the inhibition was 0% (inactive). As to `CCOc1ccc(NC(=O)COc2ccc(C(=O)NC3CCCc4ccccc43)cc2OC)cc1` (centres undefined), the inhibition is -6% (inactive). `Cn1ncc(N2CCN(S(=O)(=O)c3ccc(Br)cc3)CC2)c(Cl)c1=O`: the inhibition is -9% (inactive). In the case of `CCC(=O)Nc1ccc(C(=O)N2CCN(C(=O)c3ccco3)CC2)cc1`, the inhibition is 3% (inactive). For `CC(=O)c1ccc(NC(=O)C(C)N(C)CC(=O)Nc2ccccc2Cl)cc1` (centres undefined) the value was 1% (inactive). `O=C(COc1ccc(Cl)cc1)NCc1nnc(SCC(=O)NCC2CCCO2)o1` (centres undefined): the inhibition was -2% (inactive). As to `COCCn1c(C)cc(C(=O)COC(=O)/C=C/c2cccc(OC)c2)c1C`, the inhibition was -5% (inactive). Turning to `CCCCC(=O)NCc1ccc(F)cc1`, the inhibition is 0% (inactive). For `CC(=O)N1CC(C)c2scc(C)[n+]2-c2ccccc21` (centres undefined) the value was 2% (inactive); for `CN1C(=O)/C(=C\c2cc(Br)cs2)c2ccccc21`, -2% (inactive).

Regarding `COc1ccc(Cl)cc1NC(=O)COC(=O)C(CC(C)C)N1C(=O)C2CC=CCC2C1=O` (centres undefined), the inhibition is -9% (inactive). Then `O=[N+]([O-])/C(N=Nc1ccccc1)=N\Nc1ccccc1`, with -1% (inactive); and `CN(c1ccccc1)c1nc(N)c([N+](=O)[O-])c(NCc2ccco2)n1`, with -2% (inactive).

On to `N#CCC(=O)N/N=C/c1ccc(SCC(=O)Nc2ccccc2)o1`, for which the inhibition is -1% (inactive).

Turning to `Cc1cc(Cl)c(S(=O)(=O)NCC2CCCO2)cc1OCC(N)=O` (centres undefined), the inhibition is 79% (active).

Turning to `CSc1ccc(/C=N/NC(=O)c2cccc(Cl)c2)cc1`, the inhibition is -7% (inactive). For `Clc1ccc(CSc2nnc(/C=C/c3ccccc3)o2)c(Cl)c1` the value was -8% (inactive). For `O=C(NCC1CCCO1)/C(=C/c1ccc(Cl)cc1)NC(=O)c1ccccc1` (centres undefined) the value was -5% (inactive). For `Cc1cc(C)c(C2C3=C(Nc4c2c(C)nn4-c2ccccn2)c2ccccc2C3=O)c(C)c1` (centres undefined) the value was -2% (inactive); for `O=C(Oc1c(-c2ccco2)oc2ccccc2c1=O)c1cccnc1`, -4% (inactive); for `CCOC(=O)c1sc(NC(=O)CSc2nc(O)c(Cc3ccccc3)c(=O)[nH]2)nc1C`, 0% (inactive). In the case of `CC1CCN(C(=S)c2cccc(O)c2)CC1`, the inhibition was -5% (inactive). Consider `C=CCc1ccccc1OCC(=O)N/N=C/c1ccccc1OCC`, for which the inhibition is -4% (inactive). Then `Cc1cc(Cl)c(S(=O)(=O)NCCC(=O)O)cc1OCC(N)=O`, with -7% (inactive).

As for `CCCc1cc(=O)[nH]c(SCc2cc(=O)oc3c(C)c(C)ccc23)n1`, the inhibition was -3% (inactive).

As to `COc1ccc(N2CCN(C(=O)C3CCN(S(=O)(=O)c4ccc(C)cc4)CC3)CC2)cc1`, the inhibition was 2% (inactive).

As for `O=C(N/N=C1\CCSC1)c1cc(Cl)ccc1O`, the inhibition is 3% (inactive). Then `COC(=O)c1c(NC(=O)CN2CCN(S(=O)(=O)c3ccccc3[N+](=O)[O-])CC2)sc2c1CCC(C)C2` (centres undefined), with 2% (inactive); and `COc1cc2nc(CN(C)Cc3ccc(F)cc3)[nH]c(=O)c2cc1OC`, with 14% (inactive). On to `O=C(CC1CCCCC1)NCc1ccco1`, for which the inhibition is -4% (inactive). On to `COc1ccc(N(CC(=O)Nc2ccc(C)cc2C)S(=O)(=O)c2ccccc2[N+](=O)[O-])c(OC)c1`, for which the inhibition is -1% (inactive). For `O=C(CSc1ccc(C(F)(F)F)cc1[N+](=O)[O-])NCCOc1ccccc1` the value was -7% (inactive); for `COCCN(C(=O)C(C)C)c1nnc(-c2ccc(C(C)(C)C)cc2)s1`, -5% (inactive); for `Cn1c(=N)n(CC(O)c2cccs2)c2ccccc21` (centres undefined), -1% (inactive). Turning to `CCCn1c(C)cc(/C=C(\C#N)C(=O)OCC(=O)Nc2cc(OC)c(OC)c(OC)c2)c1C`, the inhibition is -6% (inactive). For `Fc1cccc(Cc2noc(CN3CCN(c4cnccn4)CC3)n2)c1` the value was 0% (inactive); for `Cc1ccc(/C=N/NC(=O)CNC(=O)COc2ccccc2)o1`, -10% (inactive); for `COC(=O)c1cc(C)sc1NC(=O)CC1Nc2ccccc2NC1=O` (centres undefined), 0% (inactive). On to `O=S(=O)(c1ccccc1)c1nc(-c2ccccc2F)oc1NCc1cccnc1`, for which the inhibition is 2% (inactive). For `COc1cccc(CN(C)CC(=O)NCc2ccccc2Cl)c1OC` the value was 0% (inactive). `CCc1nnc(NC(=O)CCN(c2ccc(C)cc2)S(=O)(=O)c2ccccc2)s1`: the inhibition is 0% (inactive). With `COCCOC(=O)c1c(C)oc2cc(Br)c(OCC(N)=O)cc12`, the inhibition is 0% (inactive). With `CCOc1ccc(NC(=O)CC2C(=O)N(c3ccccc3)C(=O)N2CCOC)cc1` (centres undefined), the inhibition was 1% (inactive). Then `CCOC(=O)N1CCN(Cc2nc(Cc3cccc(C(F)(F)F)c3)no2)CC1`, with -6% (inactive). Consider `COc1cccc(NC(=O)COC(=O)CCOc2ccccc2OC)c1`, for which the inhibition was -2% (inactive). As for `CCOC(=O)C(C)n1nc(-c2ccccc2)c2ccccc2c1=O` (centres undefined), the inhibition is -1% (inactive). With `O=C(Nc1cccc(F)c1)N1C2CCC1CC(O)(c1cccnc1)C2` (centres undefined), the inhibition was 0% (inactive).

The inhibition is the relative decrease from the control value, in per cent.
